# Bioassay records deposited in PubChem BioAssay by National Center for Advancing Translational Sciences (NCATS).
# Shown are actives, neighbours in structure and some others; about 7.1% of the full set was active somewhere.
# Lassa entry – inhibitors of Lassa virus binding or entry into cells; Lassa virus pseudotyped entry inhibition, cell-based qHTS; Potency, µM (doses to about 49.2 µM), actives largely listed as inhibitors; 4.1% of 18,000 active
# Marburg entry – inhibitors of Marburg virus binding or entry into cells; Marburg virus pseudotype entry/binding inhibition, cell-based; Potency, µM (doses to about 49.2 µM), actives largely listed as inhibitors; 6.5% of 18,000 active; AID 720532
# Numbers stand for hits; – = inactive; ? = inconclusive; · = no result shown; ! = a repeat was not active; [ ] = remark or other dose. Calls come from the whole dose curve; tested in HEK293 cells.
SMILES,Lassa entry,Marburg entry
OC(C#CCN1CCCC1)(c1ccccc1)c1ccccc1,–,–
CN1C(=O)c2ccccc2C1=O,–,–
O=C(C=Cc1ccc2c(c1)OCO2)c1ccc(F)cc1,–[8.59 µM],–[8.59 µM]
C[C@@H]1CC([C@H](O)CC2CC(=O)NC(=O)C2)C(=O)[C@@H](C)C1 (some centres undefined),1µM,?
O=C(N[C@@H](CO)[C@@H](O)c1ccc([N+](=O)[O-])cc1)C(Cl)Cl,–,–
O=C(O)COc1ccccc1/C=N/NC(=O)c1ccncc1,–,–
Cc1oc(-c2ccccc2NC(=O)c2cccnc2)nc1CNC(=O)C1CCCCCN1C (centres undefined),–,?
c1ccc(Nc2ncnc3ccc(-c4cccnc4)cc23)cc1,–,?
Cc1ccc(/C=C2/CNC/C(=C\c3ccc(C)cc3)C2=O)cc1,11µM,3.5µM
COc1cc2c3cc1Oc1cc(ccc1O)C[C@@H]1c4c(cc(OC)c(O)c4Oc4cccc(c4)C[C@H]3N(C)CC2)CC[N+]1(C)C,–,–
COC1=C2C[C@H](C)C[C@H](OC)[C@H](O)[C@@H](C)/C=C(/C)[C@H](OC(N)=O)[C@@H](OC)/C=C\C=C(\C)C(=O)NC(=CC1=O)C2=O,–,–
O=C1CC[C@@]2(O)[C@H]3Cc4ccc(O)c5c4[C@@]2(CCN3CC2CC2)[C@@H]1O5,–,–
C[C@@H]1CC[C@H]2[C@@H](C)C(=O)O[C@@H]3O[C@@]4(C)CC[C@@H]1[C@]32OO4,2.2µM,1.8µM
CCCCC/C=C\C/C=C\C/C=C\C/C=C\CCCCCC(=O)NCCc1ccc(O)c(O)c1,–,–
CCC(Sc1ccccc1)C(=O)OC1CC2CCC(C1)N2C (centres undefined),–,8.9µM
COc1ccc([C@@H]2Sc3ccccc3N(CCN(C)C)C(=O)[C@@H]2OC(C)=O)cc1,4.5µM,28µM
CS(=O)(=O)Nc1cccc(-c2ccc3c(NC(=O)C4CC4)n[nH]c3c2)c1,·,3.5µM
COc1ccc2c(c1)C13CCCC[C@@H]1C(C2)N(C)CC3 (some centres undefined),–,?
Cn1cc(C(=O)OCC2CCN(CCNS(C)(=O)=O)CC2)c2ccccc21,–,?
Nc1nc(-c2ccccn2)c(-c2ccc3ncccc3n2)s1,–,–
O=C(O)c1cc2ccccc2[nH]1,–,–
Cc1ccccc1-c1cnc(-c2ccncc2)nc1C1CCCN(Cc2ccccc2O)C1 (centres undefined),–,?
COc1cc(OC)c2c(-c3ccccc3)cc(=O)oc2c1C(CCN1CCOCC1)c1ccc2c(c1)OCO2 (centres undefined),?,10µM
CCOC(=O)c1c(C)n(C)c2ccc(O)cc12,–,–
CCS(=O)(=O)N1CCC[C@H]2CN3CCc4cc(OC)ccc4[C@@H]3C[C@@H]21,–,–
SMILES,Lassa entry,Marburg entry
OC/C=C/c1ccc(O)c(O)c1,–,–
CCN1C(=NCCc2ccccn2)NC(c2cccc(C(F)(F)F)c2)C(C(=O)OC)=C1C (centres undefined),–[8.59 µM],–[8.59 µM]
CC(=O)OC1CC2C(C)(C)C(O)CC[C@@]2(C)C2CC[C@@]3(C)C(c4ccoc4)OC(=O)C4O[C@@]43[C@]12C (some centres undefined),?,13µM
OC1CCN(Cc2ccc3c(c2)CN(Cc2ccc(Oc4ncccn4)cc2)CCO3)CC1,–,–
COc1ccc(S(=O)(=O)N(CCO)c2ccccc2CN(C)C/C=C/c2ccc(Cl)cc2)cc1,?,8.91µM
CNc1ccnc(-c2c(C)noc2C)n1,–,–
Cc1cccc([C@H]2[C@@H]3C=CCC[C@@]3(C)C(=O)N2Cc2ccccc2)c1,–,–
CC[n+]1c(-c2ccccc2)c2cc(N)ccc2c2ccc(N)cc21,?,8.9µM
C=C1C(=O)O[C@@H]2[C@H]3O[C@]3(C)CC/C=C(\C)CC[C@@H]12,4.5µM,4µM
CCCCCCCCc1[se]c2ccccc2c1[Se]c1ccccc1,–,–
COc1ccc(CCNc2ncnc3sc(C(=O)N4CCCCC4)c(C)c23)cc1OC,–,–
CN(CCO)C(=O)c1cn(C2CCCN(Cc3ccc(C(F)(F)F)cc3)C2)nn1 (centres undefined),–,–
CCCC1CCCCN1 (centres undefined),–,–
CCN1C(=O)N(C)C(c2ccccc2)C(C(C)=O)=C1C (centres undefined),–[8.59 µM],–[8.59 µM]
C=CC(C)(C)c1[nH]c2ccccc2c1C1=C(O)C(=O)C(c2c[nH]c3c(CC=C(C)C)cccc23)=C(O)C1=O,14µM,–
COc1ccc(CNC(=O)/C=C\c2ccc3[nH]cc(CCN(C)C)c3c2)cc1,–,22.4µM
Cc1ccc(C(C)C)c(O)c1,–,–
CCn1c(-c2ccccc2F)nc2cc(C(=O)NCC3CCOCC3)cc(NC(C)=O)c21,–,–
OC(CCN1CCCCC1)(c1ccccc1)C1CC2C=CC1C2 (centres undefined),22µM!,10µM
Cc1ccc(NC(=O)N(C)C)cc1Cl,–,–
c1ccc(Nc2ncc(-c3ccccc3)o2)cc1,5µM,–
CN=C(NC#N)NCCSCc1csc(N=C(N)N)n1,–,–
CC(=O)[C@H]1CC[C@H]2[C@@H]3CC[C@@H]4C[C@H](O)CC[C@]4(C)[C@H]3CC[C@]12C,–,–
COC(=O)c1c(OCc2ccccn2)cc(=O)n2c1CCN(Cc1ccc3nsnc3c1)CC2,–,–
Cc1[nH]c(/C=C2\C(=O)Nc3ccc(S(=O)(=O)N(C)c4cccc(Cl)c4)cc32)c(C)c1C(=O)N1CCN(C)CC1,?,10µM
SMILES,Lassa entry,Marburg entry
C=C1C2CCC3[C@@](CC[C@@H]4C(C(=O)O)CC(OC5OC(CO)C(OS(=O)(=O)O)C(OS(=O)(=O)O)C5OC(=O)CC(C)C)C[C@]34C)(C2)C1O (some centres undefined),–,–
C=CCC(O)(C(=O)OC)c1ccccc1 (centres undefined),–,–
CCCCC[C@@H](/C=C/C=C\CCCCCCCC(=O)O)OO,–,–
O=S1(=O)CC(N2CCCC2)CN1Cc1ccc(F)cc1 (centres undefined),–,–
COc1ccc(C2Sc3ccccc3N(CCN(C)C)C(=O)[C@@H]2OC(C)=O)cc1 (some centres undefined),–,?
COc1ccc(-c2oc3ncnc(N)c3c2-c2ccc(NC(=O)Nc3cc(C(F)(F)F)ccc3F)cc2)cc1,·,12.5µM
CC12C(=O)OC(=O)C1(C)C1CCC2O1 (centres undefined),2.8µM,3.5µM
N#CC(C#N)=Cc1ccc(O)cc1,–,–
CC(=O)OC1CC(OC(C)=O)[C@]2(C)C(CC(OC(C)=O)[C@]3(C)C2CC[C@@]2(C)C(c4ccoc4)C(=O)C4O[C@]432)C1(C)C (some centres undefined),–,15.8µM
COc1cc2oc(=O)cc(CN3CCCC3)c2cc1Cl,–,–
